Measured values from PubChem BioAssay (NCI).
Compounds without any hit were thinned out: in the full panel of roughly 79,000, 15% have a hit. Unmarked numbers belong to inactive results. The source made the active and inactive calls. Rule as the data show it: active = growth inhibition above about 70%; inactive = the rest.

Legend:
[1] = NCI Yeast Anticancer Drug Screen. Data for the rad50 strain (AID 155);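 also: 0% = growth of vehicle-only cultures of the same strain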; settings: S. cerevisiae rad50 strain growth inhibition; at 50.0 µM; hits give high values
Method in brief: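 Yeast carrying a defined DNA repair defect were exposed to test compounds, and growth was compared with vehicle-treated controls to give percent inhibition.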

[2] = NCI Yeast Anticancer Drug Screen. Data for the mec2-1 strain (AID 157); settings: S. cerevisiae mec2-1 strain, at 50.0 µM, hits give high values
Method in brief: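 Growth inhibition is read against vehicle-treated controls after compound exposure of the mec2-1 yeast strain, which is defective in DNA damage repair or cell cycle control.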

[3] = NCI Yeast Anticancer Drug Screen. Data for the sgs1 mgt1 strain (AID 161);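 also: 0% = growth of cultures given vehicle only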; settings: S. cerevisiae sgs1 mgt1 strain, at 50.0 µM, hits give high values
Method in brief: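 Percent growth inhibition was derived by comparing compound-exposed mutant yeast with vehicle-exposed cultures. The strain carries alterations in DNA damage repair.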

[4] = NCI Yeast Anticancer Drug Screen. Data for the cln2 rad14 strain (AID 165);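 also: 0% = growth equal to vehicle treated cultures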; settings: S. cerevisiae cln2 rad14 strain, at 50.0 µM, hits give high values
Method in brief: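 Growth inhibition, relative to vehicle-treated controls, is the read-out. The test organism is a yeast strain with defined genetic alterations, cln2 rad14.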

[5] = NCI Yeast Anticancer Drug Screen. Data for the bub3 strain (AID 167); settings: S. cerevisiae bub3 mutant strain, at 50.0 µM, hits give high values
Method in brief: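 Compounds were applied to a genetically altered yeast strain carrying a cell-cycle control defect. Growth inhibition was scored against vehicle-treated controls.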

[6] = NCI Yeast Anticancer Drug Screen. Data for the mlh1 rad18 strain (AID 175); settings: S. cerevisiae mlh1 rad18 strain growth inhibition; at 50.0 µM; hits give high values
Method in brief: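 Cells of a genetically altered yeast strain, deficient in DNA damage repair, were treated with compound. Their growth was then compared with that of vehicle-treated cultures to give inhibition.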

| SMILES | growth inhibition [1] | growth inhibition [2] | growth inhibition [3] | growth inhibition [4] | growth inhibition [5] | growth inhibition [6] |
| --- | --- | --- | --- | --- | --- | --- |
| CCN(CC)CC1c2ccccc2C(CNc2ccccc2)N1C (stereo not given) | 4.5% | 29.4% | -10.1% | 14.2% | 5.65% | 7.65% |
| C[N+](C)(C)CC(=O)N/N=C(/Cc1nc2c3c(ccc2[nH]c1=O)C(=O)c1ccccc1C3=O)C(=O)Nc1ccc(Cl)c(Cl)c1 | 1.05% | -6.8% | -7.8% | 18.8% | 7.5% | 30.9% |
| CC1OC(OC2C(OC(=O)[C@]34CCC(C)(C)C[C@H]3C3=CC[C@@H]5[C@@]6(C)CC[C@H](OC7OC(C(=O)O)C(O)C(OC8OCC(O)C(O)C8O)C7O)C(C)(C)[C@@H]6CC[C@@]5(C)[C@]3(C)CC4)OCC(O)C2O)C(O)C(OC2OCC(O)C(O)C2O)C1OC1OCC(O)C(OC2OCC(O)C(O)C2O)C1O (stereo not given in full) | 17.1% | 21.2% | 19.6% | 31.2% | 38.4% | 29.8% |
| O=S(=O)(O)c1cc[n+]([O-])cc1 | 1.6% | 12.7% | -2.8% | 32.5% | 11.8% | -8.65% |
| CCOC(Cn1ccccc1=N)OCC | 12.8% | -11.7% | -12.6% | -40% | -7.3% | 4.15% |
| CCOC(=N)CC(=O)NC(C)c1ccccc1 (stereo not given) | 2.25% | -3.6% | -6% | 14.3% | 0.15% | 1.85% |
| CC(=O)OCCOCNC(=S)N/N=C/c1cc([N+](=O)[O-])ccc1O | 25.9% | -2.75% | 15.6% | 42% | 10.7% | -0.05% |
| Cc1nn(C(=O)c2ccc(Cl)cc2)c2c1C(c1ccc(O)cc1)SC(N)=N2 (stereo not given) | -33% | -49.1% | -43.7% | -26.8% | -23.9% | -31.2% |
| Cc1cc(S(=O)(=O)Nc2nc(N)nc(N3CCOCC3)n2)c(SCC(=O)O)cc1Cl | 5.75% | 19.4% | 15.2% | 12.9% | 6.25% | 18.2% |
| CN(C)CCNC(=O)c1cc([N+](=O)[O-])cn1C | 10.9% | -1.4% | 9.15% | 7.65% | 1.25% | -68.2% |
| C=C(C(=C)N1N=NC2C3CCC(C3)C21)N1N=NC2C3CCC(C3)C21 (stereo not given) | -5.9% | -15.9% | 10.3% | 7.15% | -4.75% | -7.95% |
| CC(=O)Nc1c(OC(C)=O)ccc2cc(Br)ccc12 | -0.15% | 20.9% | 12.4% | -15.2% | -0.25% | 8.85% |
| CC(=O)OCC1OC(n2c(-c3ccccc3)c(N=Nc3ccccc3)c(C)c(C#N)c2=S)C(OC(C)=O)C(OC(C)=O)C1OC(C)=O (stereo not given) | -14% | -17.4% | -20.2% | 11.5% | 2.55% | 9.75% |
| O=C1C2C3CCC(O3)C2C(=O)N1c1ccccn1 (stereo not given) | -26.3% | -11.6% | -4.85% | -25.1% | 2.25% | 0.2% |
| COc1ccc(C(C#N)NNc2nc(C)cc(=O)[nH]2)cc1OC (stereo not given) | -60.1% | -47.5% | -43.2% | -19.6% | -30.9% | -47% |
| CCOc1c2ccsc2c(OCC)c2ccsc12 | -14.9% | -25.8% | -10.2% | 6.05% | -5.15% | -35.8% |
| N#CCC(=O)c1ccccc1C(=O)O | -4.45% | -38.8% | 4.7% | 4.65% | -6.2% | 17.6% |
| Cc1ccc(N2C(=O)/C(=C/c3ccc(N(CCC#N)CCC#N)cc3C)N=C2c2cc([N+](=O)[O-])ccc2Cl)cc1 | 8.85% | 14.5% | 32.6% | 35.2% | 30.4% | 19.9% |
| OC1(c2ccccc2)C=C(c2ccccc2)C=C(c2ccccc2)O1 (stereo not given) | -5.95% | 10.7% | -1.05% | 0.9% | 8.05% | -2.55% |
| N#CSCc1c(Cl)c(Cl)c(CSC#N)c(Cl)c1Cl | -13.8% | -7.15% | 2.15% | -18.9% | 5.85% | -12.4% |

| SMILES | growth inhibition [1] | growth inhibition [2] | growth inhibition [3] | growth inhibition [4] | growth inhibition [5] | growth inhibition [6] |
| --- | --- | --- | --- | --- | --- | --- |
| BrCCC1(CCBr)CCCCC1 | 54% | 39.4% | 44.6% | 24.9% | 48.6% | 57.8% |
| CCOC(=O)/C(C#N)=C/c1ccc([N+](=O)[O-])cc1 | 19.2% | -2.75% | 14.5% | -5.6% | 0.35% | 8.4% |
| COc1ccc(CNc2ccccc2C(=O)O)cc1OC | 11.2% | 2.8% | -1.95% | 31.4% | 32.8% | 8.65% |
| c1ccc(-c2ccc3ncccc3c2)cc1 | -17.9% | 3.5% | 5.05% | -34.4% | -0.4% | 2.3% |
| COC(=O)C(CC(=O)[C@H]1CC[C@H]2[C@@H]3CC[C@H]4C[C@@H](OC(C)=O)CC[C@]4(C)[C@H]3CC[C@]12C)OC(C)=O (stereo not given in full) | 51.5% | 40.9% | 57.5% | 53% | -2.7% | 44.2% |
| COC(=O)/C(C#N)=C(C)/C=C/c1ccc(OC)cc1 | 22.6% | 14% | 8% | -15.6% | 18.6% | 22.2% |
| O=C(OCc1ccccc1CN1CCCC1)c1cccc(Cl)c1 | 2.8% | -3.75% | -8.1% | -7.2% | 8.35% | 2.65% |
| CC(Br)C1=CC(c2ccccc2)(c2ccccc2)c2ccccc21 (stereo not given) | 97% (active) | 98% (active) | 97.9% (active) | 96.8% (active) | 97.3% (active) | 96.7% (active) |
| CC1OC(n2cc(Cl)c(=O)[nH]c2=O)C=C(OC(=O)c2ccccc2)C1=O (stereo not given) | -18.6% | -27.4% | -24.9% | -16.8% | -22.4% | -28.9% |
| CCSc1nc2ccc(CN3C(=O)c4ccccc4C3=O)cc2s1 | 1.3% | -3.5% | -4.6% | 1.5% | 15.8% | -2.3% |
| CCc1ccccc1N1C(=O)C(=O)C(c2nc3ccccc3s2)C(=O)C1=O | 12.7% | 5.05% | 17.2% | 15.5% | 2.3% | 10.3% |
| Brc1ccc2c[n+]3ccccc3cc2c1 | 11.9% | 7.35% | 12% | -31.9% | 24.2% | 9.4% |
| CCOC(=O)Nc1c2ccccc2c(NC(=O)OCC)c2cc(Cl)ccc12 | 4.2% | -1.75% | 3.75% | 3.25% | 2.85% | 19.8% |
| N#Cc1nc(/C=C/c2nc(C#N)c(N)o2)oc1N | -34.5% | -28.7% | -5.25% | 9.25% | 8.4% | -0.95% |
| COC(=O)CNC(=O)C(Cc1ccc(OCc2ccccc2)cc1)NC(=O)OC(C)(C)C (stereo not given) | 6.65% | 11% | 23.1% | 2.25% | -10.6% | 26.6% |
| COc1ccc(CCNC(=O)c2ccc(CSc3ccc(Cl)cc3)o2)cc1OC | 34.5% | 24.1% | 37.6% | 50.5% | 42.8% | 25.1% |
| Cc1cc(C)c([N+](=O)[O-])c(N)n1 | 8.45% | -6.6% | -5.85% | -52% | 1.2% | -12.1% |
| O=C(N/C=C\NC(=O)Nc1cccc(Cl)c1)Nc1cccc(Cl)c1 | 40.8% | 16.1% | 15.8% | 15.8% | -1.95% | 18.8% |
| COc1cc(O)c(C(C)c2ccccc2)cc1N=NC(N)=O (stereo not given) | 17.1% | 16.4% | 19.3% | 32.8% | 43.4% | 45.5% |
| O=C1c2cc(Cl)ccc2-c2ccc(N=Cc3ccccc3Cl)cc21 | 1.65% | -1.55% | -7.8% | -89.5% | 34.1% | -1.35% |
